Consider 14 compounds from PubChem BioAssay.

The source made the active and inactive calls.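 Rule for the calls, unless noted: active = visual image review flags a hit and inhibition of aggregation exceeds 20%; inconclusive = visual hit but inhibition at or below 20%; inactive = no hit on visual image review.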

Experiment [1] in a line: inhibitors of TNFa-induced NFkB p65 translocation, primary screen, imaging, HUVEC, MLSMR starter and 10KST1 sets (AID 438;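 active = inhibition above 20% together with a positive visual image hit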;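 note: compound added about 3h40 before a 20 min TNFalpha stimulation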;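 for inhibition: signal is the nuclear over cytoplasmic p65 intensity ratio per well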). As to conditions: HUVEC TNFa-induced p65 nuclear translocation; cell count: measured here: nuclei count (cytotoxicity indicator), at 2.08 µM; inhibition: at 2 µM, stronger effect = higher value, 0% TNFa-plus-vehicle, 100% no-TNFa wells.
Experiment [2] in a line: inhibitors of mutant huntingtin aggregation, primary screen, imaging, exon1htt(103Q)mCFP cells, high-content imaging (AID 483).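 For nuclei count: percent of the per-plate median nuclei count of sample wells.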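 Note: compound exposure lasted 3 days before fixation.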 Particulars: exon1htt(103Q)mCFP cell line, aggregate imaging, at 2 µM; inhibition of aggregation: stronger effect = higher value; nuclei count: measured here: cell count, toxicity.
Experiment [3] in a line: inhibitors of E-selectin induction by TNFa, primary screen, imaging, HUVEC, immunofluorescence, MLSMR starter and 10KST1 sets (AID 487;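 active = visually confirmed hit in the image check and inhibition above 20%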;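 for inhibition: signal is fraction of cell area covered by stained E-selectin grains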;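 for nuclei count: 100% = median nuclei count of all wells on the same plate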). Particulars: HUVEC TNFalpha-induced E-selectin immunofluorescence imaging, at 2 µM; inhibition: stronger effect = higher value; nuclei count: measured here: cell number, toxicity.
Experiment [4] addresses Voltage-gated potassium channel subunit beta-2 (Rattus norvegicus) (UniProt P62483). Nature of the experiment: KvBeta enzyme negative modulators, primary screen, biochemical, NADPH fluorescence (AID 622;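 active = fluorescence slope higher than the sample average by over 3 SD, cut at about -0.22 in these data, passing the limit was not always enough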;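 note: slope of raw intensity against log time taken from 70 to 1610 s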). As to conditions: recombinant KvBeta, 4-cyanobenzaldehyde reduction, at 10 µM, stronger effect = higher value.
For experiment [5] the target is unchanged. The experiment can be described thus: KvBeta positive modulators, primary screen, biochemical, NADPH fluorescence (AID 623;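 active = NADPH fluorescence slope more negative than the mean of all samples by about 3 SD, 99.7% confidence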;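 note: fluorescence intensity change per second fitted from 20 to 320 s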). Particulars: Recombinant KvBeta, NADPH fluorescence decrease slope, 10 min; at 10 µM; stronger effect = lower value.
Experiment [6] addresses Alpha-2C adrenergic receptor (Homo sapiens) (UniProt P18825). Nature of the experiment: modulators of alpha2C/GIRK thallium flux, primary screen, cell-based, HEK293 alpha2C/GIRK1/2 (AID 624;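 active = fluorescence slope after compound addition differing from the mean of all screened samples at 99.7% confidence, in either direction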;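 note: slope of fluorescence ratio to pre-addition baseline per second over 15 to 24 s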). Particulars: thallium flux BTC fluorescence, at 10 µM, actives lie on both sides.
Experiment [7] is described as follows: inhibitors of Sendai virus-induced IRF3 signaling, primary screen, TLR/RLR signaling modifier project, cell-based, Sendai virus stimulus, luciferase, 10K MLSCN set (AID 602276;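 active = inhibition at or above 50% at 10 µM; inactive = inhibition below 50%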;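 note: firefly luciferase from ISG56 promoter only with Renilla not read in this screen; 0% = Sendai virus plus DMSO and 100% = medium plus DMSO without virus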). As to conditions: HEK293 RL24 IRF3 luciferase reporter, at 10 µM, stronger effect = higher value. In general terms: Reporter assays use an easily measured gene product as a stand-in for the process of interest.

The nature of experiment [8]: inhibitors of poly I:C-induced TLR3 signaling, primary screen, cell-based, poly I:C stimulus, luciferase, 10K MLSCN set (AID 602277;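 active = inhibition of the reporter signal at or above 50%; inactive = inhibition below 50%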). As to conditions: HEK293-TLR3 RL24 IRF3 luciferase reporter, at 10 µM, stronger effect = higher value.

Chain of Alpha-2C adrenergic receptor (Homo sapiens) (P18825 whole entry, looked up): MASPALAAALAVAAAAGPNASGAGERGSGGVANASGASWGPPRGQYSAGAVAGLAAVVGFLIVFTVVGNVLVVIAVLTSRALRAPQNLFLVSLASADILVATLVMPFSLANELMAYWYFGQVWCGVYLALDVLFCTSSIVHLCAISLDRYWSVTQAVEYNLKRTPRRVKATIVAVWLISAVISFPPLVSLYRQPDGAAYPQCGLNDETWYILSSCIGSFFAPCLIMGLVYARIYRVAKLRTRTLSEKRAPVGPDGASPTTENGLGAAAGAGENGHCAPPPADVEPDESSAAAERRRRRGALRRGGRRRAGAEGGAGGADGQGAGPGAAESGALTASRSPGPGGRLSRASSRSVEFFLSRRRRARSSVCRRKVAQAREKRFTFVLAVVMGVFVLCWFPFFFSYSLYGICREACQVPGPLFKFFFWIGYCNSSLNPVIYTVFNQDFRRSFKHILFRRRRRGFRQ
Chain of Voltage-gated potassium channel subunit beta-2 (Rattus norvegicus) (P62483 whole entry, looked up): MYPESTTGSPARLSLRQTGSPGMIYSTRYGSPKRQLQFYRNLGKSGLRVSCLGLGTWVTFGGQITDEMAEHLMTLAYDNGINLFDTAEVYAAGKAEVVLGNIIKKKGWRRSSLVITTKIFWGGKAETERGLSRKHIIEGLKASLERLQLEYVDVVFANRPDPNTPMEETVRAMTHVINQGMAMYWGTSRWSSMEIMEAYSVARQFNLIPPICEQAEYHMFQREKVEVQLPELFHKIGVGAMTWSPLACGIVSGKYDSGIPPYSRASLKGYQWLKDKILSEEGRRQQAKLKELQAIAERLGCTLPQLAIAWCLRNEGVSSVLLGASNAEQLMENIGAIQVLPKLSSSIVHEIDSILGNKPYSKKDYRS

Consider `CCOC(=O)C(C)n1cnc2c(nnn2Cc2ccc(C)cc2)c1=O` (centres undefined), for which the cell count in experiment [1] stood at 618. Besides, the inhibition in experiment [1] was -3.7% (inactive); in experiment [3], -1.8% (inactive); in experiment [7], 16.6% (inactive); in experiment [8], 20.1% (inactive). Also, the inhibition of aggregation in experiment [2] is 6% (inactive). The nuclei count in experiment [2] was 91.7%; in experiment [3], 86.9%. Moreover, the fluorescence slope in experiment [4] was -0.503 (inactive). Further, in experiment [5], the NADPH fluorescence slope is -0.000137 (inactive). The slope in experiment [6] was 0.00481 (inactive).
Consider `O=C(CN(c1ccc(F)cc1)S(=O)(=O)c1ccc2c(c1)OCCO2)Nc1ccc2c(c1)OCO2`, for which the cell count in experiment [1] was determined as 795. Moreover, the inhibition is -6.1% (inactive) in experiment [1], -49.1% (inactive) in experiment [3], 16.4% (inactive) in experiment [7] and 16.1% (inactive) in experiment [8]. For the same compound, the inhibition of aggregation in experiment [2] is -28.9% (inactive). The nuclei count in experiment [2] was determined as 105%; in experiment [3] it was 114%. For the same compound, the fluorescence slope in experiment [4] was -0.485 (inactive). For the same compound, the NADPH fluorescence slope in experiment [5] is -3.3e-05 (inactive). In experiment [6], the slope is 0.00328 (inactive).
Turning to `COc1cc(-c2noc(-c3ccccc3C(=O)NCc3ccco3)n2)cc(OC)c1OC`, the cell count in experiment [1] worked out at 654. The inhibition in experiment [1] is -5.4% (inactive); in experiment [3], -111% (inactive); in experiment [7], 14.7% (inactive); in experiment [8], 31.9% (inactive). For the same compound, the inhibition of aggregation in experiment [2] was -4% (inactive). Besides, the nuclei count was 112% in experiment [2] and 156% in experiment [3]. Further, in experiment [4], the fluorescence slope is -0.59 (inactive). In addition, the NADPH fluorescence slope in experiment [5] was -4.7e-05 (inactive). For the same compound, the slope in experiment [6] was 0.00612 (inactive).
With `CC1CN(c2nc(-c3ccccc3)nc3ccccc23)CC(C)O1` (centres undefined), the cell count in experiment [1] was determined as 407. In addition, the inhibition was -6% (inactive) in experiment [1], -29.4% (inactive) in experiment [3], 12% (inactive) in experiment [7] and 22% (inactive) in experiment [8]. Also, the inhibition of aggregation in experiment [2] was -1.5% (inactive). Further, the nuclei count is 99.3% in experiment [2] and 114% in experiment [3]. The fluorescence slope in experiment [4] was -0.333 (inactive). For the same compound, the NADPH fluorescence slope in experiment [5] was -5.3e-05 (inactive). In experiment [6], the slope was 0.00612 (inactive).
As to `CN(C#N)c1nc(N2CCOCC2)nc(N2CCOCC2)n1`, the cell count in experiment [1] worked out at 424. The inhibition in experiment [1] is -3.8% (inactive); in experiment [3], -192% (inactive); in experiment [7] it was 16.7% (inactive); in experiment [8], 20% (inactive). Also, in experiment [2], the inhibition of aggregation was -5.5% (inactive). Further, the nuclei count in experiment [2] worked out at 104%; in experiment [3], 105%. The fluorescence slope in experiment [4] was -0.612 (inactive). In experiment [5], the NADPH fluorescence slope was 6.7e-06 (inactive). For the same compound, the slope in experiment [6] was 0.00573 (inactive).
For the compound `COCc1nnc(NC(=O)CCCOc2ccccc2)s1`, the cell count in experiment [1] amounted to 732. The inhibition in experiment [1] is 2.1% (inactive); in experiment [3] it was -11.3% (inactive); in experiment [7], 1.61% (inactive); in experiment [8], 9.03% (inactive). In addition, the inhibition of aggregation in experiment [2] was -7.8% (inactive). In addition, the figures for the nuclei count in experiment [2] and in experiment [3] were 92% and 103%, respectively. The fluorescence slope in experiment [4] was -0.42 (inactive). Further, the NADPH fluorescence slope in experiment [5] was 9.1e-06 (inactive). Also, the slope in experiment [6] was 0.00536 (inactive).
Take `COc1ccc(OC)c2[nH]c(=O)c(CCNC(=O)C(C)C)cc12`: in experiment [1], the cell count is 629. Also, the inhibition in experiment [1] was -21.1% (inactive); in experiment [3], -27.3% (inactive); in experiment [7] it was -3.11% (inactive); in experiment [8], 9.79% (inactive). In addition, the inhibition of aggregation in experiment [2] is 7.9% (inactive). Also, the nuclei count came out at 79.4% in experiment [2] and 112% in experiment [3]. For the same compound, the fluorescence slope in experiment [4] is -0.56 (inactive). Also, the NADPH fluorescence slope in experiment [5] is -1.8e-05 (inactive). The slope in experiment [6] is 0.00598 (inactive).
For the compound `Cc1cc(Cl)c(S(=O)(=O)Nc2ccc3c(c2)OCCO3)cc1OCC(N)=O`, the cell count in experiment [1] came to 526. The inhibition is 1.8% (inactive) in experiment [1], -79.1% (inactive) in experiment [3], 32.8% (inactive) in experiment [7] and 30.7% (inactive) in experiment [8]. For the same compound, the inhibition of aggregation in experiment [2] was -7.1% (inactive). The nuclei count is 106% in experiment [2] and 113% in experiment [3]. The fluorescence slope in experiment [4] is -0.516 (inactive). Also, the NADPH fluorescence slope in experiment [5] is 1.1e-05 (inactive). For the same compound, in experiment [6], the slope was 0.00485 (inactive).
Turning to `O=C(Nc1nnc(-c2ccc(Cl)cc2)o1)C1CCCCC1`, the cell count in experiment [1] turned out to be 673. The inhibition was 1.8% (inactive) in experiment [1], -21.5% (inactive) in experiment [3], 6.6% (inactive) in experiment [7] and 3.98% (inactive) in experiment [8]. Also, the inhibition of aggregation in experiment [2] was 18.6% (inactive). Further, the nuclei count in experiment [2] was 96.8%; in experiment [3], 115%. The fluorescence slope in experiment [4] is -0.443 (inactive). Besides, the NADPH fluorescence slope in experiment [5] was -6.8e-05 (inactive). For the same compound, in experiment [6], the slope was 0.00624 (inactive).
On to `CCOC(=O)c1cccc(NC(=O)CNS(=O)(=O)c2cccs2)c1`, for which, in experiment [1], the cell count was found to be 445. Besides, the inhibition in experiment [1] was 6.8% (inactive); in experiment [3], -7.8% (inactive); in experiment [7], -11.6% (inactive); in experiment [8], -10.2% (inactive). Moreover, the inhibition of aggregation in experiment [2] was -11.6% (inactive). The nuclei count in experiment [2] came to 108%; in experiment [3], 134%. Moreover, the fluorescence slope in experiment [4] is -0.518 (inactive). Further, the NADPH fluorescence slope in experiment [5] was -4.4e-05 (inactive). Further, in experiment [6], the slope is 0.00596 (inactive).
On to `COc1ccc(CN2C(=O)[C@@H]3C(c4ccc(F)cc4)=NO[C@@H]3C2=O)cc1`, for which the cell count in experiment [1] came out at 338. Further, the inhibition in experiment [1] is -10.5% (inactive); in experiment [3] it was -34.5% (inactive); in experiment [7], 13.4% (inactive); in experiment [8], 23.3% (inactive). In experiment [2], the inhibition of aggregation was -8.2% (inactive). The nuclei count amounted to 87.7% in experiment [2] and 113% in experiment [3]. Besides, the fluorescence slope in experiment [4] was -0.302 (inactive). Besides, in experiment [5], the NADPH fluorescence slope is -5.3e-05 (inactive). In experiment [6], the slope was 0.00504 (inactive).
As to `O=C(Cn1nnc(-c2ccccc2)n1)Nc1ccccc1N1CCOCC1`, in experiment [1], the cell count was determined as 584. For the same compound, the inhibition was 3% (inactive) in experiment [1], -16% (inactive) in experiment [3], 14.7% (inactive) in experiment [7] and 14.8% (inactive) in experiment [8]. In experiment [2], the inhibition of aggregation was 5.4% (inactive). The results for the nuclei count in experiment [2] and in experiment [3] were 63.9% and 107%, respectively. Moreover, the fluorescence slope in experiment [4] is -0.602 (inactive). Further, in experiment [5], the NADPH fluorescence slope is 2.3e-05 (inactive). For the same compound, the slope in experiment [6] is 0.0042 (inactive).
As to `NC(=O)NC(=O)CSc1cccc(C(F)(F)F)c1`, the cell count in experiment [1] came to 570. The inhibition in experiment [1] was -10.9% (inactive); in experiment [3], -77.3% (inactive); in experiment [7] it was 13.4% (inactive); in experiment [8] it was 18.2% (inactive). Besides, in experiment [2], the inhibition of aggregation was -3.2% (inactive). Also, the nuclei count was determined as 101% in experiment [2] and 123% in experiment [3]. The fluorescence slope in experiment [4] was -0.51 (inactive). For the same compound, the NADPH fluorescence slope in experiment [5] is -6.1e-05 (inactive). Moreover, the slope in experiment [6] was 0.00622 (inactive).
As to `COc1cc2c(N3CCOCC3)cc(O)c(CC(=O)Nc3ccccc3)c2cc1OC`, the cell count in experiment [1] was found to be 217. Also, the inhibition in experiment [1] was 2.5% (inactive); in experiment [3] it was -63.7% (inactive); in experiment [7], -3.63% (inactive); in experiment [8] it was 7.05% (inactive). Also, the inhibition of aggregation in experiment [2] is 0.7% (inactive). Moreover, the nuclei count in experiment [2] was determined as 107%; in experiment [3], 101%. For the same compound, in experiment [4], the fluorescence slope was -0.344 (inactive). Moreover, the NADPH fluorescence slope in experiment [5] is -3.7e-06 (inactive). In experiment [6], the slope is 0.00641 (inactive).

The inhibition is the change of the read-out against control, counted positive when it falls.
